Hit rate of the full screen: of about 340,000 compounds, about 3,300 (0.97%) were called active.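 How the source made its calls: active means inhibition above the mean over all tested compounds plus 3 SD (cut at about 30% in these data); inactive means the rest.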 This excerpt belongs to a sample that is enriched for actives. Non-standard residues stand in square brackets, D forms with d. Residues, ends and D or L forms follow the SMILES beside them. ξ: configuration not given here. *: point of attachment. Cbz = O=C(OCc1ccccc1)*; ξL = CC(C)CC(N)C(=O)O; ξP = O=C(O)C1CCCN1

Broadly, the inhibition is the relative decrease from the control value, in per cent.

The assay concerns the target Platelet-activating factor acetylhydrolase 2, cytoplasmic (Homo sapiens) (UniProt Q99487). Nature of the assay: PAFAH2 enzyme inhibitors, primary screen, biochemical, fluorescence polarization, human (AID 492956).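 Further: inhibitors block probe labeling of enzyme so polarization drops; 0% = enzyme with DMSO and 100% = wells lacking PAFAH2 protein.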 As to conditions: recombinant PAFAH2, FP-rhodamine activity probe, at 3.39 µM, active compounds read high.
Regarding `O=C(COC(=O)c1n[nH]c2ccccc12)Nc1ccccc1Br`, the inhibition is 47.3% (active).
For the compound `Cc1cc(-c2nnc(SCC(=O)Nc3ccc(S(N)(=O)=O)cc3)n2N)n[nH]1`, the inhibition was -4.23% (inactive).
Take `CC(=O)c1c(C)[nH]c(C(=O)OCC(=O)Nc2cc(S(=O)(=O)N3CCCCC3)ccc2C)c1C`: the inhibition was 7.66% (inactive).
For `O/N=C(\C[n+]1ccccc1)c1ccc(Br)cc1` the value was -4.24% (inactive); for `Cn1c(NN)nc2sc3c(c2c1=O)CCC3`, 4.91% (inactive); for `FC(F)Oc1ccccc1C1CC(c2ccc(Br)s2)Nc2ncnn21` (configuration not stated), 4.45% (inactive).
As for `O=C(COC(=O)/C=C/c1nc2ccccc2s1)Nc1ccccc1Oc1ccccc1`, the inhibition was -12.4% (inactive).
For `Cc1ccc(NC(=O)C(=O)NCC2CCN(C(=O)c3cccc([N+](=O)[O-])c3)CC2)cc1` the value was 3.36% (inactive); for `CCC(C)NC(=O)C1c2ccccc2Oc2ccccc21` (configuration not stated), -4.35% (inactive); for `COc1ccccc1/C=C/C(=O)NC1CC2CCC1C2` (configuration not stated), -0.78% (inactive).
For `CC(C)CC(NC(=O)C1CCCN1C(=O)[C@@H](C)NC(=O)OCc1ccccc1)C(=O)NCC(N)=O` (some centres not stated) (Cbz-[dA][ξP][ξL]G-NH2) the value was 3.95% (inactive); for `O=C(OC1CCOC1=O)c1cccc(S(=O)(=O)Nc2ccc(F)cc2)c1` (configuration not stated), 9.72% (inactive); for `c1coc(-c2nc3nc4ccccc4n3nc2-c2ccco2)c1`, 45.7% (active).
Turning to `C=CCN(C(=O)c1cc(C)cc(C)c1)C1(C(=O)Nc2ccccc2)CCN(C(C)C)CC1`, the inhibition was -2.17% (inactive).
The figure for `O=c1oc(/C=C/c2ccccc2)nc2ccccc12` is 76.7% (active).
For `CCCCNC(=O)N(O)C1N(/N=C/c2ccc(N(C)C)cc2)C(=S)SC1(C)C` (configuration not stated), the inhibition is 39% (active).
Regarding `COc1cc(C(=O)NCC2(c3ccccc3)CCCC2)ccc1OC(C)C`, the inhibition is 174% (active).
In the case of `CCC(=O)c1ccc(OCC(=O)OCC(=O)NC2CCCCCC2)cc1`, the inhibition is 1.93% (inactive).
The figure for `O=C(COC(=O)c1ccc(Cl)nc1)NCc1cccs1` is 5.5% (inactive); for `O=C(CNC(=O)c1ccco1)OCC(=O)c1ccccc1` it is 4.2% (inactive).
In the case of `COc1ccc(C(=O)ON=C2c3ccccc3-c3ccccc32)cc1OC`, the inhibition is 72.8% (active).
As to `COc1ccc(NS(=O)(=O)c2ccc(O)c(C(=O)OCC(=O)NC3CCCCC3)c2)cc1`, the inhibition is 41% (active).
On to `CS(=O)(=O)Nc1ccccc1C(=O)OCC(=O)NC1CC1`, for which the inhibition is 9.45% (inactive).
For the compound `CCc1ccc(N2CC(O)=C(c3nc4ccccc4c(=O)[nH]3)C2=N)cc1`, the inhibition is -1.39% (inactive).
On to `O=c1oc2ccccc2c(NC2CCCCC2)c1NS(=O)(=O)c1ccc(Cl)cc1`, for which the inhibition was 5.54% (inactive).
On to `Cc1cnc(C(=O)OCC(=O)Nc2ccc(Cl)cc2Cl)cn1`, for which the inhibition is -10.2% (inactive).
For `O=C(COC(=O)C1CC2C=CC1C2)Nc1ccccc1` (configuration not stated) the value was 77.7% (active); for `COc1ccc(S(=O)(=O)N2CCOCC2)cc1NC(=O)CSc1nnc(NC2CC2)s1`, 3.17% (inactive); for `Cc1cc(=O)n(C)c(=O)n1CCCNc1ccccc1`, -0.72% (inactive).
For `COc1cccc(NC(=O)CN(C)C(=O)/C=C/c2cn(-c3ccccc3)nc2-c2cccs2)c1`, the inhibition was -54.5% (inactive).
For `CCCc1cc(=O)n2[nH]c(SCc3ccccc3)nc2n1` the value was 58.2% (active); for `COc1cc(/C=C/C(=O)OCC(=O)NC(=O)NCc2ccccc2)ccc1OCC#N`, -1.43% (inactive).
For the compound `Cc1cc(=O)oc2c3c(cc(OCC(=O)NCCC(=O)N[C@@H](C)C(=O)O)c12)OC(C)(C)CC3`, the inhibition was 6.3% (inactive).
As to `CC1(C)CC(=O)c2cnc3nc4ccccc4n3c2C1`, the inhibition is -0.49% (inactive).
With `O=C(Cc1ccc(NC(=O)C2CCCN(C(=O)C3CCCCC3)C2)cc1)Nc1cccc(C(=O)N2CCCCC2)c1` (configuration not stated), the inhibition is -2.71% (inactive).
Take `CCOC(=O)c1ccccc1OC(=O)Oc1ccccc1C(=O)OCC`: the inhibition is 2.01% (inactive).
As to `CC1(C)NC(=O)N(CC(=O)Nc2cc(C(F)(F)F)cc(C(F)(F)F)c2)C1=O`, the inhibition was 2.33% (inactive).
Turning to `CCOc1c(OC)cccc1C(=O)NCC1(c2ccccc2)CCCC1`, the inhibition is -1.33% (inactive).
For `COCCCn1c(SCC(=O)Nc2oc(C)c3c(C)n[nH]c(=O)c23)nc2sc3c(c2c1=O)CCC3` the value was -2.08% (inactive); for `CC(NC(=O)c1ccccc1)C(=O)OCC(=O)Nc1cccc(S(=O)(=O)N2CCCC2)c1` (configuration not stated), 7.86% (inactive).
As for `CC(=O)Nc1cccc(C(=O)OCC(=O)Nc2nnc(-c3ccccc3)o2)c1`, the inhibition is 4.32% (inactive).
In the case of `CCc1cccc(C)c1NC(=O)COC(=O)CNC(=O)c1cccs1`, the inhibition was 5.02% (inactive).
Consider `CC(=O)NC12CC3CC(C1)CC(C(=O)N1CCN(S(=O)(=O)c4cccs4)CC1)(C3)C2`, for which the inhibition was 17.5% (inactive).
`O=C1/C(=C/c2cccs2)CCC1C1CCCC1` (configuration not stated): the inhibition is 5.54% (inactive).
The figure for `O=C(NCCS(=O)(=O)N1CCN(c2ccccc2F)CC1)c1ccc(Br)o1` is -0.55% (inactive); for `NC(=O)COC(=O)c1cc(S(=O)(=O)N2CCN(c3ccccc3)CC2)ccc1Cl` it is 5.41% (inactive).
Take `C=CCn1c(=S)[nH]c2nc3c(cc2c1=O)COC(C)(C)C3`: the inhibition is 6.59% (inactive).
`Cc1ccc(S(=O)(=O)N(C)C)cc1NC(=O)/C=C/c1cccs1`: the inhibition is 5.59% (inactive).
For `COc1ccc(S(=O)(=O)N2CCC(C(=O)N3CCCC3)CC2)cc1C` the value was -0.54% (inactive); for `Cc1ccc2c(c1)C1CN(C)CCC1N2C(=S)Nc1ccc(Cl)cc1Cl` (configuration not stated), 8.44% (inactive).
The figure for `CCOc1ccc(NC(=O)c2ccc(NC(=O)COC(=O)c3ccc(NC(=O)CC#N)cc3)cc2)cc1` is -53.2% (inactive); for `O=c1c2c(nc3cc(-c4cccc(Cl)c4)[nH]n13)CCCC2` it is 2.97% (inactive).
On to `COc1cccc(CNC(=O)C2CCN(S(=O)(=O)c3cccc4cccnc34)CC2)c1`, for which the inhibition is -7.61% (inactive).
As to `CSc1nc(-c2ccco2)nn1C(=O)c1ccccc1Cl`, the inhibition was 0.54% (inactive).
Take `OC(CNC1CCCC1)COc1ccc(F)cc1` (configuration not stated): the inhibition was -6.14% (inactive).
For `CCc1ccccc1NC(=O)c1ccc2c(c1)CCN2S(C)(=O)=O` the value was 2.6% (inactive); for `O=C(CC1Sc2ccccc2NC1=O)NNc1ccc(Cl)c(Cl)c1` (configuration not stated), 6.55% (inactive).

Source of the values: PubChem BioAssay AID492956 (The Scripps Research Institute Molecular Screening Center, 2010).
